The supplement of paper PMC6331611
± gives the standard deviation of the averaged measurements. In all, about 1,600 compounds were measured (“normalized intracellular growth (luminescence, IQM-normalized) in RAW264.7 macrophages”: median about 1, lowest 2% from about 0.43 on). The list comes from a sample in which the lowest values are over-represented; it also holds similar structures and randomly drawn compounds.

System: Salmonella enterica serovar Typhimurium SL1344
Assay: normalized intracellular growth (luminescence, IQM-normalized) in RAW264.7 macrophages (fraction of plate interquartile mean); higher = more bacterial growth (less inhibition)
Conditions: 10 µM

Structure (SMILES) | normalized intracellular growth (time point: T3 (3 h)) | normalized intracellular growth (time point: Tfinal (~6 h))
C=C(C)[C@H]1CC=C(C)CC1 | 0.96 ± 0.013 | 1.1 ± 0.098
CCCCc1nc(Cl)c(CO)n1Cc1ccc(-c2ccccc2-c2nnn[nH]2)cc1 | 0.909 ± 0.056 | 0.215 ± 0.0058
COc1ccc(CN(CCN(C)C)c2ncccn2)cc1 | 1.1 ± 0.06 | 1.1 ± 0.093
C[C@]12CCC(=O)C=C1CC[C@@H]1[C@@H]2[C@@H](O)C[C@@]2(C)[C@H]1CC[C@]2(O)C(=O)COP(=O)(O)O | 0.9812 ± 0.0046 | 0.999 ± 0.047
CN(C)c1ccc(C(=C2C=CC(=[N+](C)C)C=C2)c2ccc(N(C)C)cc2)cc1 | 0.8927 ± 0.0022 | 0.931 ± 0.03
CO[C@H]1C[C@H](O[C@@H]2/C(C)=C/C[C@@H]3C[C@@H](C[C@]4(CC[C@H](C)[C@@H](C5CCCCC5)O4)O3)OC(=O)[C@@H]3C=C(C)/C(=N/O)[C@H]4OC/C(=C\C=C\[C@@H]2C)[C@]43O)O[C@@H](C)[C@@H]1O | 1.01 ± 0.064 | 1.16 ± 0.094
CCOc1ccc(Cc2nccc3cc(OCC)c(OCC)cc23)cc1OCC | 0.925 ± 0.09 | 0.43 ± 0.11
CC[C@H]1OC(=O)[C@H](C)C(=O)[C@H](C)[C@@H](O[C@@H]2O[C@H](C)C[C@H](N(C)C)[C@H]2O)[C@](C)(OC)C[C@@H](C)C(=O)[C@H](C)[C@H]2N(CCCCn3cnc(-c4cccnc4)c3)C(=O)O[C@]12C | 1.01 ± 0.086 | 0.0132 ± 0.0042
COC(=O)/C=C/C(=O)OC | 0.935 ± 0.047 | 0.937 ± 0.028
CO/N=C(\C(=O)N[C@@H]1C(=O)N2C(C(=O)OC(C)OC(C)=O)=C(COC(N)=O)CS[C@H]12)c1ccco1 (some centres undefined) | 1.09 ± 0.063 | 0.977 ± 0.23
CCCCC(CC)COc1ccc(-c2nc(-c3ccc(OC)cc3)nc(-c3ccc(OCC(CC)CCCC)cc3O)n2)c(O)c1 (centres undefined) | 1.02 ± 0.065 | 1.1 ± 0.17
N=c1ccn2c(n1)O[C@H]1[C@H](O)[C@@H](CO)O[C@H]12 | 1 ± 0.029 | 1.16 ± 0.016
CO/N=C(\C(=O)N[C@@H]1C(=O)N2C(C(=O)O)=C(COC(N)=O)CS[C@H]12)c1ccco1 | 0.994 ± 0.043 | 0.732 ± 0.083
CN(Cc1cnc2nc(N)nc(N)c2n1)c1ccc(C(=O)NC(CCC(=O)O)C(=O)O)cc1 (racemic) | 1.05 ± 0.046 | 0.825 ± 0.024
COc1ccc(C(=O)c2ccc(C)cc2)c(O)c1 | 1.02 ± 0.028 | 0.926 ± 0.2
OCc1ccccc1O | 1.07 ± 0.017 | 1.01 ± 0.022
Cc1cc(C(C)(C)C)c(O)c(C(C)(C)C)c1 | 1.06 ± 0.046 | 0.834 ± 0.12
C[C@H]1c2cccc(O)c2C(=O)C2=C(O)[C@]3(O)C(=O)C(C(N)=O)=C(O)[C@@H](N(C)C)[C@@H]3[C@@H](O)[C@@H]21 | 0.73 ± 0.065 | 0.173 ± 0.025
CCC(=O)Oc1ccc2c(c1)CC[C@@H]1[C@@H]2CC[C@]2(C)[C@@H](OC(=O)CC)CC[C@@H]12 | 0.977 ± 0.092 | 0.934 ± 0.089
CCn1cc(C(=O)O)c(=O)c2cc(F)c(N3CCNCC3)nc21 | 0.916 ± 0.07 | 0.245 ± 0.036
O=C1OC2(c3ccc(O)cc3Oc3cc(O)ccc32)c2ccccc21 | 1.02 ± 0.069 | 0.891 ± 0.079
NCC(O)CC(=O)O (centres undefined) | 0.966 ± 0.067 | 1.03 ± 0.12
NC(=O)c1ccc([N+](=O)[O-])cc1Cl | 1.06 ± 0.052 | 1.18 ± 0.017
Nc1nccs1 | 1.03 ± 0.072 | 0.911 ± 0.12

Structure (SMILES) | normalized intracellular growth (time point: T3 (3 h)) | normalized intracellular growth (time point: Tfinal (~6 h))
COc1cc([C@@H]2c3cc4c(cc3[C@@H](O[C@@H]3O[C@@H]5CO[C@@H](c6cccs6)O[C@H]5[C@H](O)[C@H]3O)[C@H]3COC(=O)[C@H]23)OCO4)cc(OC)c1O | 1.1 ± 0.049 | 1.016 ± 0.0097
CCC/C=C\C=C/C(=O)N[C@@H](CC(N)=O)C(=O)NC(CC(N)=O)C(=O)N[C@@H](C(=O)N[C@H](CCCN)C(=O)N[C@@H](C(=O)N[C@@H](C(=O)N[C@@H](C(=O)N[C@H](C(=O)N[C@@H](Cc1ccccc1)C(=O)N[C@H](CCCN)C(=O)NC(C(=O)N[C@H](C(=O)NC(C(=O)NCC(=O)N[C@@H](CC(C)C)C(=O)N[C@H](C)C(=O)NC(C(=O)O)C1CCC(O)C(Cl)C1)C1CCC(O)CC1)[C@H](C)O)C1CCC(O)CC1)[C@H](C)O)C1CCC(O)CC1)C1CCC(O)CC1)[C@H](C)O)C1CCC(O)CC1 (some centres undefined) [RAMOPLANIN [A2 shown; 2mM]] | 0.984 ± 0.051 | 1.17 ± 0.15
CO/N=C1\C[C@]2(C[C@@H]3C[C@@H](C/C=C(\C)C[C@@H](C)/C=C/C=C4\CO[C@@H]5[C@H](O)C(C)=C[C@@H](C(=O)O3)[C@]45O)O2)O[C@H](/C(C)=C/C(C)C)[C@H]1C | 0.979 ± 0.022 | 0.831 ± 0.033
CN(C)c1ccc2nc3ccc(=[N+](C)C)cc-3sc2c1 | 1.29 ± 0.088 | 1.4 ± 0.2
CC1=C(C/C=C(\C)CCC[C@H](C)CCC[C@H](C)CCCC(C)C)C(=O)c2ccccc2C1=O | 0.968 ± 0.067 | 1.08 ± 0.064
CCN(CC)CCOc1ccc2c(c1)C(=O)c1cc(OCCN(CC)CC)ccc1-2 | 1 ± 0.035 | 1 ± 0.021
NC1CCN(c2c(F)cc3c(=O)c(C(=O)O)cn(C4CC4)c3c2Cl)C1 (centres undefined) | 1.49 ± 0.071 | 0.00632 ± 0.00035
CC1COc2c(N3CCN(C)CC3)c(F)cc3c(=O)c(C(=O)O)cn1c23 (centres undefined) | 0.856 ± 0.034 | 0.134 ± 0.0023
O=C(O)c1ccc[n+]([O-])c1 | 0.967 ± 0.051 | 1.05 ± 0.023
CCC(=O)O[C@H](CC(=O)O)C[N+](C)(C)C | 1.06 ± 0.052 | 1 ± 0.028
CCN[C@@H]1C[C@H](N)[C@@H](O[C@H]2OC(CN)=CC[C@H]2N)[C@H](O)[C@H]1O[C@H]1OC[C@](C)(O)[C@H](NC)[C@H]1O | 0.986 ± 0.033 | 0.632 ± 0.25
COCC1=C(C(=O)OC(C)OC(=O)OC(C)C)N2C(=O)[C@@H](NC(=O)/C(=N\OC)c3csc(N)n3)[C@H]2SC1 (some centres undefined) | 0.953 ± 0.066 | 1.06 ± 0.2
COc1cc(/C=C/C(N)=O)cc(OC)c1OC | 1.04 ± 0.084 | 1.03 ± 0.12
Nc1nc(F)nc2c1ncn2[C@@H]1O[C@H](COP(=O)(O)O)[C@@H](O)[C@@H]1O | 0.982 ± 0.061 | 1.16 ± 0.13
C[N+]1(C)[C@@H]2CC[C@H]1C[C@@H](OC(=O)C(O)c1ccccc1)C2 (some centres undefined) | 0.968 ± 0.056 | 1.06 ± 0.025
Nc1ncn([C@@H]2O[C@H](CO)[C@@H](O)[C@H]2O)c(=O)n1 | 0.951 ± 0.029 | 0.154 ± 0.087
OC[C@H]1O[C@@H](O[C@H]2[C@H](O)[C@@H](O)C(O)O[C@@H]2CO)[C@H](O)[C@@H](O)[C@H]1O (some centres undefined) | 1.05 ± 0.022 | 1.04 ± 0.026
N[C@@H](Cc1ccc(O)cc1)C(=O)O | 0.934 ± 0.037 | 0.846 ± 0.31
CC1CCc2c(N3CCC(O)CC3)c(F)cc3c(=O)c(C(=O)O)cn1c23 (centres undefined) | 0.894 ± 0.051 | 0.0538 ± 0.029
COc1ccc(C(=O)c2ccccc2)c(O)c1 | 0.948 ± 0.07 | 0.417 ± 0.083
O=c1[nH]c(=O)n([C@H]2C[C@H](O)[C@@H](CO)O2)cc1I | 1.005 ± 0.0041 | 1.01 ± 0.2
C[C@H]1O[C@@H](O[C@H]2[C@@H](O)C[C@H](O[C@H]3[C@@H](O)C[C@H](O[C@H]4CC[C@@]5(C)[C@H](CC[C@@H]6[C@@H]5CC[C@]5(C)[C@@H](C7=CC(=O)OC7)CC[C@]65O)C4)O[C@@H]3C)O[C@@H]2C)C[C@H](O)[C@@H]1O | 1.03 ± 0.042 | 1.08 ± 0.087
Cc1ccc2c(Br)cc(Br)c(OC(=O)c3ccccc3)c2n1 | 0.944 ± 0.025 | 1.01 ± 0.097
